From the supplement of paper PMC6522484 come the findings set out here.

In assay [1] the test system is DLD1. Briefly: cell viability (CellTiter-Glo) relative to plate median (fraction of plate median); higher = more viable cells. The following applies: 5 µM; treatment time 24 h; reporter: 7TFP. In short, it runs like this:
(§1)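 Per-well firefly luciferase or CellTiterGlo luminescence, normalised to the plate median, is what is reported. It was measured in colorectal cancer cells with stable lentiviral TCF/Wnt firefly luciferase reporters after a 24 h treatment with library compounds at a final 5 µM. The mean of two independent replicates is given.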

In a further assay the test system is HCT116. Described as above. The following applies: 5 µM; treatment time 24 h; reporter: TCF4/Wnt. In short, it runs like this: as §1
In assay [2] the test system is SW480. Described as above. The following applies: 5 µM; treatment time 24 h; reporter: 7TFP. In short, it runs like this: as §1
Assay [3] concerns DLD1. Kind of assay: TCF/Wnt firefly luciferase reporter signal relative to plate median (fraction of plate median); higher = higher Wnt reporter signal. The following applies: 5 µM; treatment time 24 h; reporter: 7TFP. In short, it runs like this:
as §1

The subject of assay [4] is SW480. Described as above. The following applies: 5 µM; treatment time 24 h; reporter: 7TFP. Summed up:
as §1

± gives the standard deviation of the averaged measurements.

As for `Cc1ccccc1N1C(=O)c2cc(S(N)(=O)=O)c(Cl)cc2NC1C` (stereo not given), the cell viability came out at 1.06 ± 0.078 in the assay on DLD1 [1], 1.02 ± 0.035 in the assay with HCT116 and 1.02 in the assay on SW480 [2]. The “TCF/Wnt firefly luciferase reporter signal” value in the assay with DLD1 [3] is 1.03 ± 0.072; with SW480 [4], 0.938 ± 0.19.
With `CN1C(C)(C)CCCC1(C)C`, the cell viability in the assay on DLD1 [1] turned out to be 0.993 ± 0.0099; in the assay on HCT116 it was 0.939 ± 0.13; with SW480 [2], 1.02 ± 0.059. Also, the “TCF/Wnt firefly luciferase reporter signal” value in the assay with DLD1 [3] was determined as 0.982 ± 0.011; with SW480 [4], 1 ± 0.025.
With `O=C1NC(Cc2ccc(O)cc2)C(=O)NC1Cc1ccc(O)cc1` (stereo not given) [Cyclo(tyrosyltyrosyl)], the cell viability with DLD1 [1] worked out at 0.902 ± 0.091; in the assay with HCT116, 0.942 ± 0.11; in the assay on SW480 [2] it was 0.953 ± 0.011. Moreover, the “TCF/Wnt firefly luciferase reporter signal” value in the assay on DLD1 [3] was 1.04 ± 0.057; in the assay on SW480 [4], 0.98 ± 0.023.
On to `CC(C)NCC(O)COc1ccc(CC(N)=O)cc1` (stereo not given), for which the results for the cell viability in the assay with DLD1 [1], in the assay on HCT116 and with SW480 [2] were 1.07 ± 0.057, 0.932 ± 0.016 and 1.02 ± 0.066, respectively. Also, the results for the “TCF/Wnt firefly luciferase reporter signal” value in the assay on DLD1 [3] and with SW480 [4] were 0.971 ± 0.055 and 1.07 ± 0.064, respectively.
Regarding `C[C@@H]1CC(=O)O[C@H](C)Cc2cc(O)cc(O)c2C(=O)O[C@H](C)CC(=O)O[C@H](C)Cc2cc(O)cc(O)c2C(=O)O[C@H](C)CC(=O)O1`, the cell viability was 0.982 ± 0.0014 in the assay with DLD1 [1], 0.997 ± 0.047 with HCT116 and 1.01 ± 0.026 in the assay with SW480 [2]. Also, the “TCF/Wnt firefly luciferase reporter signal” value in the assay on DLD1 [3] worked out at 1.05 ± 0.028; with SW480 [4] it was 0.918 ± 0.042.
Turning to `CC(N)CCCC(C)(C)O` (stereo not given), the cell viability in the assay on DLD1 [1] stood at 1.01 ± 0.092; with HCT116 it was 0.955 ± 0.078; with SW480 [2], 0.933 ± 0.022. For the same compound, the “TCF/Wnt firefly luciferase reporter signal” value turned out to be 1.03 ± 0.021 in the assay with DLD1 [3] and 1.04 ± 0.035 in the assay with SW480 [4].
With `COc1ccc2c(c1)c(CC(=O)O)c(C)n2C(=O)c1ccc(Cl)cc1`, the cell viability was 1.01 ± 0.016 in the assay on DLD1 [1], 0.785 ± 0.33 in the assay on HCT116 and 1.03 ± 0.028 with SW480 [2]. In addition, the “TCF/Wnt firefly luciferase reporter signal” value was 1.08 ± 0.014 in the assay with DLD1 [3] and 1.1 ± 0.014 with SW480 [4].
On to `C=CCc1ccc(OC(=O)c2ccccc2)c(OC)c1`, for which the cell viability in the assay with DLD1 [1] stood at 1.02 ± 0.14; with HCT116, 1.07 ± 0.05; with SW480 [2] it was 1.02 ± 0.063. Also, the “TCF/Wnt firefly luciferase reporter signal” value in the assay with DLD1 [3] was found to be 1.22 ± 0.014; in the assay on SW480 [4], 1 ± 0.14.
The matching figures for `COc1ccc2c(c1OC)C(=O)O[C@@H]2[C@H]1c2c(cc3c(c2OC)OCO3)CCN1C`: 0.9895 ± 0.0092, 0.879 ± 0.0099, 0.995 ± 0.0014, 0.973 ± 0.17 and 0.945 ± 0.15.
